TDP43 rescue – qHTS of TDP-43 Inhibitors; Potency, µM (doses to about 46.1 µM), usual class: activators; AID 652104, 2013; hit rate 1.8% among 410,000; TDP-43 expressing yeast growth rescue, BacTiter-Glo, 24 h; further: nearly all actives have a fitted effect of over 50% in size
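Galactose-induced TDP-43 yeast, OD600=0.02, compound pinned; 24 hr, 30 deg C; BacTiter-Glo luminescence for growth. Inhibitors of TDP-43 toxicity read as activators.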
Abeta rescue – qHTS for compounds that reverse cellular toxicity of Amyloid beta (A-beta) peptide in yeast: Primary Screen. yeast expressing A-beta42, growth rescue, OD600, 48 h; response scale: 0% DMSO, 100% iron-clioquinol control. Potency, µM (highest dose often 46.1 µM), hits mostly activators. hit rate 0.063% among 410,000. AID 1347071, 2019; further: nearly all actives have a fitted effect of over 55% in size
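Yeast A-beta toxicity model in growth medium with pinned compounds, 48 h at 30 C; growth read as absorbance at 600 nm. Normalized to FeCl3/clioquinol equimolar mix (positive) and DMSO (negative).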
PTAP TSG101 blk – qHTS Assay for Iinhibitors of HIV-1 Budding by Blocking the Interaction of PTAP/TSG101 | Fluorescence polarization, FITC-PTAP peptide / Tsg101 binding | Potency, µM (doses to about 115 µM), hits mostly inhibitors | Tumor susceptibility gene 101 protein (Homo sapiens), Q99816 | 340,000 tested, under 10 active; active means well fitted inhibition curve with a large enough effect in the main read-out, with a control signal flat, not every such curve was filed as active; inconclusive means small, poorly fitted or top-dose-only effect, or effect the other way, or a change in a side signal; inactive means no such curve, though single readings can be large or run the other way
Target sequence (Q99816 whole entry, looked up): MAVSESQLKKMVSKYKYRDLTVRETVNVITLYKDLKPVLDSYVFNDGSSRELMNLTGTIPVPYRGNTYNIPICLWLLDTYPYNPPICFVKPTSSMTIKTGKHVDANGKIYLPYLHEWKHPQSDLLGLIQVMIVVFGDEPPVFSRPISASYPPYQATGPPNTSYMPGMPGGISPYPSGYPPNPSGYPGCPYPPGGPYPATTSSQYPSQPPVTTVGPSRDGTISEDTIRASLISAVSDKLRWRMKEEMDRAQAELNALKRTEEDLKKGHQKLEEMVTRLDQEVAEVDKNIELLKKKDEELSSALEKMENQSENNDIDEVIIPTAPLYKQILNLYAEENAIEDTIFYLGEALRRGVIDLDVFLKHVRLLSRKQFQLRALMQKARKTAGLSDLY
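Fluorescence anisotropy tracks displacement of a FITC-tagged PTAP peptide (50 nM) from the Tsg101 binding domain (10 uM), following a 20 min room-temperature incubation at pH 7.5.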
aSyn rescue – qHTS of alpha-syn Inhibitors. hit rate 0.14% among 370,000. Yeast expressing alpha-synuclein, growth rescue, BacTiter-Glo, 24 h. AID 652106, 2013. Potency, µM (titrated, usually from 46.1 µM), actives largely listed as activators; further: nearly all actives have a fitted effect of over 65% in size
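Galactose-induced alpha-syn yeast (OD600=0.02, raffinose-pregrown) + pinned cpd, 24 hr, 30 deg C; growth by BacTiter-Glo luminescence. Growth restoration scores as activation.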
FUS yeast rescue – qHTS for Suppressors of FUS Proteinopathy: Primary screen using FUS-linked yeast assay | S. cerevisiae FUS-expressing, growth rescue, OD600, 24 h | Potency, µM (titrated, usually from 76.6 µM), hits mostly activators | hit rate 0.24% among 390,000 | AID 1347120, 2019; further: nearly all actives have a fitted effect of over 55% in size
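Galactose (2%) drives FUS expression in yeast precultured in raffinose; seeding density OD 0.005. Test compounds incubated 24hr at 30C and 99% humidity before absorbance at 600 nm was measured.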
Large screens that a line does not name were inactive. A selection: hits, their analogues and other compounds. The true share with any hit is near 2.1%. Unless noted, the call rests on the fitted dose curve; in most records, active means well fitted curve in the direction sought with a large enough effect; inconclusive means small, poorly fitted or top-dose-only effect, or another doubt; inactive means no such curve, though single readings can be large; an effect the other way counts as inactive or inconclusive.

CCCCCn1c(N2CCC(Cc3ccccc3)CC2)nc2c1c(=O)[nH]c(=O)n2C	FUS yeast rescue inconclusive
COc1ccc(-c2oc3ccccc3c2C(=O)Oc2ccccc2)cc1	TDP43 rescue 3.5µM
COCCN1C(=O)/C(=C/c2cc3c(cc2Br)OCO3)NC1=S	TDP43 rescue 20µM
OC(c1cccc(Cl)c1)c1nc(-c2ccc3c(c2)OCO3)cs1 (configuration not stated)	TDP43 rescue 31.6µM, aSyn rescue inconclusive (no result: PTAP TSG101 blk)
CCCN1Cc2cccc(C(=O)Nc3cccc(C(=O)OCC)c3)c2C1=O	none (no result: PTAP TSG101 blk, aSyn rescue)
CC(C)c1ccc(NC(=O)CSC2=Nc3ccccc3C3=NC(CCC(=O)NC4CCCCC4)C(=O)N23)cc1 (configuration not stated)	none (no result: PTAP TSG101 blk, aSyn rescue)
COC(=O)c1cc(Cl)cc2c(C)c(C3(O)CCCCC3)[nH]c12	TDP43 rescue 35µM, aSyn rescue inconclusive
CCc1cc(=O)oc2c3c(cc(OCC(=O)NCc4ccco4)c12)OC(C)(C)CC3	TDP43 rescue 35.5µM
CCc1nnc2c3ccccc3nc(Nc3ccccc3OC)n12	none (no result: PTAP TSG101 blk, aSyn rescue)
CN(Cc1ccccc1)c1c([N+](=O)[O-])c(=O)n(C)c2ccccc12	TDP43 rescue 16µM, aSyn rescue inconclusive, FUS yeast rescue inconclusive
COc1ccccc1-c1cc(C(=O)N2CCCc3ccccc32)no1	TDP43 rescue inconclusive
Cc1cccc(C)c1-n1nnnc1C(c1ccnc2ccccc12)N(Cc1ccccc1)Cc1ccccc1 (configuration not stated)	none (no result: PTAP TSG101 blk)
O=S(=O)(c1ccc(F)cc1)N1CN(Cc2ccco2)c2nc3ccccc3nc21	FUS yeast rescue 16µM
O=C1CN(C(=O)c2ccc(S(=O)(=O)N3CCCC3)cc2)C(c2ccc(F)cc2)c2cc(Br)ccc2N1 (configuration not stated)	FUS yeast rescue inconclusive (no result: PTAP TSG101 blk, aSyn rescue)
COC(=O)[C@]12C[C@H](CC(=O)NCc3cccc(C(F)(F)F)c3)C(=O)N(Cc3ccco3)C1=C[C@H](C1CCCC1)O[C@@H]2C	FUS yeast rescue 4.5µM (no result: TDP43 rescue, Abeta rescue, PTAP TSG101 blk, aSyn rescue)
CCCC(=O)Nc1nc(-c2ccc3c(c2)OCCO3)cs1	TDP43 rescue 10µM
CSc1ccccc1-c1nc(-c2ccncc2)no1	TDP43 rescue 14.1µM
Cc1sc(-n2c(C)cc(/C=C3\SC(=S)NC3=O)c2C)c(C#N)c1C	PTAP TSG101 blk inconclusive, FUS yeast rescue 15.8µM
C[n+]1ccnc2cc(Cl)ccc21	none (no result: TDP43 rescue, Abeta rescue, PTAP TSG101 blk, FUS yeast rescue)
NC(=O)CSc1nc2scc(-c3ccco3)c2c(=O)n1-c1ccccc1	FUS yeast rescue 22µM
O=C(/C=C/c1cccc(Br)c1)c1ccc2c(c1)OCO2	TDP43 rescue 11µM
Cc1cc2ncn(-c3ncnc4scc(-c5ccccc5)c34)c2cc1C	TDP43 rescue 8.91µM (no result: FUS yeast rescue)
Cc1ccc(C)c(N2CCN(C(=O)c3cc(S(=O)(=O)N4CCCCC4)cn3C)CC2)c1	none (no result: PTAP TSG101 blk)
COc1cc(C)ccc1S(=O)(=O)NC(=O)C1(C)CCN1C(=O)C1(c2ccc(Cl)cc2)CCC1 (configuration not stated)	TDP43 rescue 28.2µM (no result: PTAP TSG101 blk)
Cc1ccc(C(=O)c2cn(Cc3cccc(C)c3)c3nc(C)ccc3c2=O)cc1	TDP43 rescue 20µM (no result: PTAP TSG101 blk, aSyn rescue)
CC1(C(=O)Nc2cccc(Oc3ccccc3)c2)CCN1Cc1cccc2c1OCO2 (configuration not stated)	TDP43 rescue inconclusive, FUS yeast rescue inconclusive (no result: PTAP TSG101 blk)
CCc1ccccc1NC(=O)c1nc2nc(C)cc(C(F)F)n2n1	none (no result: PTAP TSG101 blk, aSyn rescue)
COc1ccc([C@@H]2[C@@H]3C(=O)N(C(C)(C)C)C(=O)[C@@H]3[C@]3(Cc4ccccc4)C(=O)N(c4cccc(C)c4)C(=O)N23)cc1	FUS yeast rescue 28.2µM
CC1(C(=O)NS(=O)(=O)c2ccc(Cl)cc2)CCN1C(=O)C1(c2ccccc2)CCCC1 (configuration not stated)	TDP43 rescue 14.1µM (no result: PTAP TSG101 blk)
c1csc(-c2nn3cnnc3c3ccccc23)c1	TDP43 rescue 22.4µM
COc1ccc(-c2n[nH]c(C)c2-c2ccc(Cl)cc2)c(O)c1	none
Cc1cc(C(=O)OCC(=O)NC2CCC(C)CC2)c(C)o1 (configuration not stated)	none (no result: FUS yeast rescue)
O=C(NCc1ccccc1C(F)(F)F)C1CC(c2ccccc2C(F)(F)F)=NO1 (configuration not stated)	none
Cc1ccc(-c2ccc(C(=O)O)c(C)n2)cc1	TDP43 rescue inconclusive (no result: FUS yeast rescue)
CC(C)(C)N1C(=O)[C@H]2[C@@H](c3ccc(Br)cc3)N3C(=O)N(c4cccc(Cl)c4)C(=O)[C@@]3(Cc3ccccc3)[C@H]2C1=O	FUS yeast rescue 12.6µM
Cc1ccc(NC(=O)C2CCCN(c3cnccn3)C2)cc1Cl (configuration not stated)	TDP43 rescue 22.4µM (no result: PTAP TSG101 blk, aSyn rescue)
C=CCN1[C@@H](CC(C)C)COc2cc(N3CCSCC3)ccc2S1(=O)=O	none (no result: TDP43 rescue, Abeta rescue, PTAP TSG101 blk, aSyn rescue)
Cc1ccc2ccc3ccc(C)nc3c2n1	TDP43 rescue 4.47µM
Cc1ccc2oc(/N=C(\N)NC(=O)C3CC3)nc2c1	TDP43 rescue 20µM
Cc1cc(C(=O)NN=Cc2cccc(O)c2)n[nH]1	none (no result: TDP43 rescue, Abeta rescue, PTAP TSG101 blk, aSyn rescue)
Cc1cc2c(cc1C)-c1nnnn1C(N1CCC(Cc3ccccc3)CC1)C(=O)N2 (configuration not stated)	TDP43 rescue 25µM (no result: PTAP TSG101 blk)
COC(=O)N(C)C[C@@H]1OCc2cn(nn2)CCCC(=O)N([C@@H](C)CO)C[C@H]1C	none (no result: PTAP TSG101 blk)
Nc1nc(SCc2ccccc2)sc1C(=O)N1CCCCC1	TDP43 rescue 13µM (no result: PTAP TSG101 blk)
Cc1ccc2c(c1)C(c1ccc(F)cc1)N(C(=O)c1ccc(S(=O)(=O)N3CCCCC3)cc1)CC(=O)N2 (configuration not stated)	FUS yeast rescue 31.6µM (no result: PTAP TSG101 blk, aSyn rescue)
CNS(=O)(=O)c1cn(CC(=O)N2CCN(c3cc(C)ccc3C)CC2)cc1S(=O)(=O)NC	none (no result: PTAP TSG101 blk, aSyn rescue)
NS(=O)(=O)c1cccc(NC(=O)COC(=O)c2cc(Cl)ccc2[N+](=O)[O-])c1	none
Cc1ccc(CNC(=O)c2ccc3c(c2)CCN3S(=O)(=O)c2ccc(Br)cc2)cc1	none (no result: PTAP TSG101 blk, aSyn rescue)
O=C(NCc1ccccc1Cl)c1ccc(CSCc2cccc(F)c2)o1	TDP43 rescue inconclusive (no result: PTAP TSG101 blk, aSyn rescue)
CCOC(=O)c1c(C)oc2ncnc(Nc3cc(Cl)ccc3OC)c12	none (no result: PTAP TSG101 blk, aSyn rescue)
COc1ccc(C(=O)Nc2cc(OC)cc(OC)c2)cc1	none
O=C(c1cn(-c2ccc(Cl)c(Cl)c2)nn1)C1CC1	TDP43 rescue 8.91µM
Cc1cc([N+](C)(C)C)cc(C)c1/C=C/c1ccnc2ccccc12	none (no result: TDP43 rescue, Abeta rescue, PTAP TSG101 blk, FUS yeast rescue)
O=[N+]([O-])c1ccc(Nc2ccc(F)cc2)nc1	none
Cn1cnc([N+](=O)[O-])c1S(=O)(=O)Oc1ccccc1	TDP43 rescue 12.6µM
CCc1ccc(C(=O)c2cnc3ccc(F)cc3c2S(=O)(=O)c2ccccc2)cc1	TDP43 rescue inconclusive (no result: PTAP TSG101 blk, aSyn rescue)
CC1CCN(c2oc(/C=C/c3ccc(F)cc3)nc2C#N)CC1	none (no result: PTAP TSG101 blk, aSyn rescue)

Screening results as filed in PubChem.
